From PubChem BioAssay
Sampled rows, rich in hits. Any-hit rate of the full collection: about 4.1%.
Mdm2-MdmX inh: inhibitors of human Mdm2/MdmX interaction | O15151+Q00987 | SaOS-2 split-luciferase Mdm2/MdmX complementation, luminescence | inhibition, % at 8 µM | actives 3% (n = 330,000);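 active = inhibition of at least 50% at 8 µM in the primary screen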
Jurkat NFkB inh: inhibitors of the PMA/ionomycin-induced NF-kB reporter in Jurkat cells | inhibition, % at 4 µM | PMA/ionomycin-induced NF-kB luciferase reporter, luminescence | actives 0.53% (n = 330,000) | AID 435003; in the data active = inhibition above about 50%
Gli-Sufu block: Gli-Sufu pathway antagonism; actives 0.74% (n = 340,000); Sufu-KO-LIGHT fibroblasts, Gli luciferase reporter luminescence; inhibition, % at 5 µM;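 active = inhibition above about 55%, limit read from the data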;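 note: 0% = DMSO-treated cells and 100% = wells with medium but no cells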
697 NFkB inh: lowers PMA/ionomycin-induced NF-kB signal in 697 B cells | 697 B-cell NF-kB luciferase reporter, 16 h | inhibition, % at 4 µM | actives 0.33% (n = 330,000); in the data active = inhibition above about 35%
aSyn 5UTR inh: MLPCN primary screen, SNCA 5' untranslated region. alpha-synuclein 5'UTR reporter, inhibitor activity. inhibition, % (tested at 7.5 µM). actives 0.82% (n = 300,000). AID 1813; in the data active = inhibition above about 60%;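 note: H4 neuroglioblastoma cells stably carrying SNCA 5'UTR luciferase fusion; 0% = DMSO wells and 100% = positive control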
KLF5 inh: inhibitors of KLF5 expression. DLD-1 KLF5 promoter-luciferase reporter, luminescence. inhibition, % at 5 µM. actives 0.23% (n = 290,000). AID 1700;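 active = inhibition above a per-plate limit of that plate's mean compound inhibition plus 3 SD, cut at about 60% in these data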;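 note: 0% = DMSO wells and 100% = LY294002 at 200 µM; higher means less KLF5 promoter-driven luciferase light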
KLF5 confirm: KLF5 inhibition, confirmation assay | actives 79% (n = 610) | DLD-1 KLF5 promoter firefly luciferase reporter, luminescence | inhibition, % at 4 µM | shares compounds with KLF5 inh | AID 1834;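 active = inhibition above a set limit taken from the earlier primary screen, cut at about 63% in these data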;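 note: 0% = DMSO wells and 100% = LY294002 at 200 µM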
IEC-6 tox: rat IEC-6 cytotoxicity, KLF5 inhibitor counter-screen. shares compounds with KLF5 inh. IEC-6 rat intestinal cells, viability luminescence. inhibition, % at 4 µM. actives 56% (n = 610); in the data active = inhibition above about 23%;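 note: cells exposed to compounds for 48 hours before viability read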
Jurkat NFkB conf: inhibitors of the PMA/ionomycin-induced NF-kB reporter in Jurkat cells, retest | shares compounds with Jurkat NFkB inh | Jurkat NF-kB luciferase, 16 h | inhibition, % at 4 µM | actives 27% (n = 2,700) | AID 435020;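 active = inhibition reaching about 45% at 4 µM in either replicate, limit read from the data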;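 note: plate controls were PMA/ionomycin stimulated DMSO wells for no effect and unstimulated DMSO wells for full effect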
697 NFkB conf: lowers PMA/ionomycin-induced NF-kB signal in 697 B cells. shares compounds with 697 NFkB inh. 697 B-cell NF-kB luciferase, 16 h. inhibition, % at 4 µM. actives 35% (n = 2,000); in the data active = inhibition mostly above about 28%, no sharp cut-off; inactive = mostly below about 22%
Mdm2-MdmX conf: human Mdm2/MdmX binding inhibition, confirmed | shares compounds with Mdm2-MdmX inh | inhibition, % at 8 µM | actives 55% (n = 10,000) | luminescent assay | AID 489028; in the data active = inhibition above about 40%
Full FLuc ctr: full-length luciferase inhibition in Mdm2/MdmX counter-screen; shares compounds with Mdm2-MdmX inh; SaOS-2 full-length luciferase counterscreen, luminescence; inhibition, % at 8 µM; actives 77% (n = 6,200); AID 504607;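 active = mean inhibition at 8 µM reaching about 37%, which flags the compound as non-specific, limit read from the data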;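 note: p53-null SaOS-2 cells with luciferase driven by a doxycycline-inducible promoter; compound on cells about two nights before reading with doxycycline added after day one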
An asterisk follows results filed as active; i = inactive; . = not tested or not shown.

SMILES	Mdm2-MdmX inh	Jurkat NFkB inh	Gli-Sufu block	697 NFkB inh	aSyn 5UTR inh	KLF5 inh	KLF5 confirm	IEC-6 tox	Jurkat NFkB conf	Mdm2-MdmX conf	Full FLuc ctr	others
Cn1c(CN2CCN(c3ccc(Cl)cc3)CC2)nc2ccccc21	11	3	0	16	-5	-3	.	.	.	.	.
CCc1ccn2cc(-c3cc(-c4ccccc4)no3)nc2c1	66*	29	56*	-32	94*	84*	82*	-2	.	67*	95*
Cc1ccc(OC/C(=N\O)C(C)(C)C)c([N+](=O)[O-])c1	-9	-28	-28	-8	-77	-54	.	.	.	.	.
Cc1cc(C(=O)COC(=O)c2cccc(S(=O)(=O)N(C)C)c2)c(C)n1CC1CCCO1 (stereo not given)	-28	-13	23	-19	.	.	.	.	.	.	.
O=C(Nc1ccc2nc3n(c(=O)c2c1)CCCCC3)c1c(F)ccc([N+](=O)[O-])c1F	96*	73*	-2	-326	85*	62*	-19	22	35	100*	52*	697 NFkB conf=-227
CCOC(=O)c1[nH]c(C)c(C(=O)Nc2cc(Cl)ccc2C)c1C	66*	69*	27	23	-24	72*	68*	61*	56*	72*	85*
COc1ccc(OC)c2[nH]c(C(=O)N/N=C/c3ccccc3O)cc12	82*	36	59*	-16	4	96*	90*	-4	.	71*	32
CCOc1ccc2c(c1)C(C)=CC(C)(C)N2S(=O)(=O)c1ccc(NC(C)=O)cc1	62*	56*	65*	-156	70*	73*	89*	71*	58*	58*	113*
COc1cc2c(c(OC)c1OC)-c1ccc(OC)c(=O)cc1C(NC(C)=O)CC2 (stereo not given)	60*	63*	45	-149	75*	71*	88*	82*	60*	58*	118*
CC(C)C(=O)NNC(=O)c1cc2sccc2s1	-14	5	-6	-2	.	-14	.	.	.	.	.
Cc1ccc(-c2csc3ncnc(SCC(=O)Nc4nnc(C)s4)c23)cc1	-14	-1	-6	-33	-12	8	.	.	.	.	.
CCC(=O)NC(c1cccs1)c1ccc2cccnc2c1O (stereo not given)	82*	63*	81*	-41	80*	78*	91*	81*	47*	84*	23
CCOc1ccc(Nc2cc(C)nc(-n3nc(C)cc3C)n2)cc1	44	54*	39	11	63*	81*	81*	56*	57*	.	.
Oc1cccc2ccc(/C=C/c3cccs3)nc12	-31	-189	7	-177	-172	-20	.	.	-146	.	.
COc1ccc(-c2sc3cc4c(cc3c2C#Cc2cncn2C)OCO4)cc1	-9	10	2	-22	.	.	.	.	.	.	.
COc1ccc(C(=O)/C=C/c2ccc(OC)c(CN3CCOCC3)c2)cc1	27	-15	2	9	15	-19	.	.	.	.	.
S=C(Nc1cccc(Cl)c1Cl)N1CCC2(CC1)OCCO2	12	-7	2	-16	-36	1	.	.	.	.	.
CC1CCN(c2ccc(-c3cccs3)nn2)CC1	55*	31	10	-14	102*	98*	86*	5	.	64*	40*
CC1CCN(Cc2c(C(=O)N/N=C/c3cc(Cl)ccc3O)nnn2-c2nonc2N)CC1	79*	23	80*	-36	62*	69*	86*	42*	.	84*	22
CCN1C(=O)[C@H]2[C@H]3CN=C(SCc4ccccc4)N3[C@@](C)(C(=O)OC)[C@H]2C1=O	-5	.	-1	0	.	.	.	.	.	.	.
CCOc1ccccc1NC(=O)Cn1nnc(C(=O)NCc2ccco2)c1N	42	69*	26	13	85*	76*	88*	64*	56*	.	.
CCOc1ccccc1/C=N/Nc1ccccc1[N+](=O)[O-]	-55	-41	-21	-25	-304	-5	.	.	.	.	.
O=C1CCCN1c1ccc(S(=O)(=O)Nc2ccc3c(c2)OCCO3)cc1	68*	37	12	-68	-1	78*	70*	41*	.	69*	61*
COc1ccc(-n2nnnc2-c2cccc(OC)c2)cc1	56*	50	11	-5	64*	77*	86*	58*	42	54*	66*
COc1ccc(CCNC(=O)CCC(=O)NC2CCCC(C)C2C)cc1OC (stereo not given)	-15	-12	7	-31	-3	8	.	.	.	.	.
SMILES	Mdm2-MdmX inh	Jurkat NFkB inh	Gli-Sufu block	697 NFkB inh	aSyn 5UTR inh	KLF5 inh	KLF5 confirm	IEC-6 tox	Jurkat NFkB conf	Mdm2-MdmX conf	Full FLuc ctr	others
O=C(Nc1ncc([N+](=O)[O-])s1)c1ccc2c(c1)OCO2	75*	-10	18	-109	103*	76*	55	36*	.	69*	64*
Cc1cc(OCC(=O)Nc2nnc(C3CC3)s2)ccc1C(C)C	-4	3	11	10	.	.	.	.	.	.	.
CCO[C@H]1OC(C(=O)NCc2nc3ccccc3[nH]2)=C[C@@H](C2CC2)[C@@H]1CCCO	53*	61*	15	-11	80*	72*	78*	64*	46	73*	69*
O=S1(=O)CCOCCCN1Cc1ccccc1Br	6	15	2	-3	-10	-9	.	.	.	.	.
O=C(Cn1cc2c(n1)CCCCC2)Nc1ccccc1Br	21	4	-18	-3	12	-27	.	.	.	.	.
CCCC(=O)Nc1cccc(NC(=O)c2cccc([N+](=O)[O-])c2C)c1	49	1	0	16	25	-15	.	.	.	.	.
CC[C@H]1C(O)C[C@H]2CCN3C(=O)CCC[C@H]1[C@H]23 (stereo not given in full)	21	.	0	0	.	.	.	.	.	.	.
CC(=O)N1c2ccc(S(=O)(=O)N3CCCCC3)cc2CC1C(=O)NCc1ccccc1C (stereo not given)	-11	-2	8	-3	14	-29	.	.	.	.	.
Cc1ccc2nc(-c3ccc4c(c3)OCCO4)cn2c1	94*	83*	65*	-21	110*	103*	106*	57*	51*	98*	55*
